Some of the results follow. Activity calls are given as the source filed them.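 How the source made its calls: active means inhibition of aptamer binding above 40%, about triple the noise seen with nonglowing compounds, on plates passing quality control; inactive means the rest.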
target: Beta-adrenergic receptor kinase 1 (Homo sapiens) (UniProt P25098); test: RNA aptamer-GRK2 binding blockers – biochemical, cherry pick 2, bead flow cytometry, confirmation (AID 504782); conditions: bead-bound GRK2, FAM-aptamer displacement; at 10 µM, active compounds read high;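 on inhibition of aptamer binding: negative values mostly come from compounds that fluoresce themselves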
Sequence (P25098 whole entry, looked up): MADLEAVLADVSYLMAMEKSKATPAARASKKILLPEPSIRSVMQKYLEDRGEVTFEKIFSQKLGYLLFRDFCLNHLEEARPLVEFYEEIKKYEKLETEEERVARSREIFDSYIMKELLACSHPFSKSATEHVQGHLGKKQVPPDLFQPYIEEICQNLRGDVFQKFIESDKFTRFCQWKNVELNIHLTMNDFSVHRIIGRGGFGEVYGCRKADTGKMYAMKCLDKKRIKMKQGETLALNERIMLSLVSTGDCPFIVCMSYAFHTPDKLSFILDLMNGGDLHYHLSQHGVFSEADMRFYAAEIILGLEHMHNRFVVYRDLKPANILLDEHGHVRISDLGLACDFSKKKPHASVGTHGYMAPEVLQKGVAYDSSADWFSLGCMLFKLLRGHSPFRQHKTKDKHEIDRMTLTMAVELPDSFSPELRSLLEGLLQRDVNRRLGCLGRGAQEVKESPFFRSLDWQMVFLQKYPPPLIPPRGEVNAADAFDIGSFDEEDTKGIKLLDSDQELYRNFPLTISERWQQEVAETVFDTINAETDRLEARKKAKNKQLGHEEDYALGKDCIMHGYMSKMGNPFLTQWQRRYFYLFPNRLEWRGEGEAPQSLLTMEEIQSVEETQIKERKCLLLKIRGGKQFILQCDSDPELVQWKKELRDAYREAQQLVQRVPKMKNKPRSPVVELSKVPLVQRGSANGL

Q: For `COc1cccc(OC)c1C(=O)Nc1ccc(Cc2ccncc2)cc1`, which inhibition of aptamer binding is on record?
A: -1.61% (inactive)

Q: Which inhibition of aptamer binding does the source give for `O=C(C1CCCN(S(=O)(=O)c2ccc([N+](=O)[O-])cc2)C1)N1CCCCC1` (stereo unspecified) here?
A: -14.3% (inactive)

Q: With `O=C(NC1C2CC3CC(C2)CC1C3)c1ccc(N2CCNCC2)c([N+](=O)[O-])c1` (stereo unspecified) as the molecule, how does the inhibition of aptamer binding read?
A: -5.52% (inactive)

Q: `Cc1ccc(S(=O)(=O)CC(=O)Nc2sc(C)c(C)c2C(N)=O)cc1` was tested. Which inhibition of aptamer binding did it give?
A: -39.3% (inactive)

Q: How did the inhibition of aptamer binding turn out when `COc1ccc(Cl)cc1NC(=O)CCS(=O)(=O)c1ccc(Br)cc1` was run?
A: 75.5% (active)

Q: For `Cc1nnc(SCC(=O)N2c3ccccc3C(C)(c3ccc(Cl)cc3)CC2(C)C)s1` (stereo unspecified), which inhibition of aptamer binding is on record?
A: 14.7% (inactive)

Q: Which inhibition of aptamer binding does the source give for `O=C(CCS(=O)(=O)c1ccccc1)NC1CCCC1` here?
A: 1.15% (inactive)

Q: How did the inhibition of aptamer binding turn out when `COc1ccccc1C(=O)N(Cc1ccc(C)o1)C1CCS(=O)(=O)C1` (stereo unspecified) was run?
A: 10.1% (inactive)

Q: How did the inhibition of aptamer binding turn out when `CCOCCCNC(=O)c1ccc(CS(=O)(=O)c2cccc(C(F)(F)F)c2)o1` was run?
A: 8.74% (inactive)

Q: How did the inhibition of aptamer binding turn out when `CC(=O)c1ccc(N2CCN(C(=O)c3ccc4nc[nH]c4c3)CC2)cc1` was run?
A: -5.06% (inactive)

Q: With `CCOC(=O)C1=C(N)N(c2ccc(C)cc2)C2=C(C(=O)CCC2)C1c1cccs1` (stereo unspecified) as the molecule, how does the outcome read?
A: inactive
